Laboratory results taken from the supplement of paper PMC11732987, “Enantioselective OTUD7B fragment discovery through chemoproteomics screening and high-throughput optimisation” (Communications Chemistry, 2025).

Tests used:
Test in all cases: log2 ratio of Biotin-Ahx-Ub-VS probe labelling (fragment/DMSO); higher = less target engagement (more negative = stronger competition), active = hit call of the paper (q ≤ 0.05, log2 ratio ≤ -1)
Settings in all cases: compound concentration: 200 uM; treatment time: 3 h
[1] = target: T1, OTUD6B (UniProt Q8N6M0)
T1 sequence (whole entry): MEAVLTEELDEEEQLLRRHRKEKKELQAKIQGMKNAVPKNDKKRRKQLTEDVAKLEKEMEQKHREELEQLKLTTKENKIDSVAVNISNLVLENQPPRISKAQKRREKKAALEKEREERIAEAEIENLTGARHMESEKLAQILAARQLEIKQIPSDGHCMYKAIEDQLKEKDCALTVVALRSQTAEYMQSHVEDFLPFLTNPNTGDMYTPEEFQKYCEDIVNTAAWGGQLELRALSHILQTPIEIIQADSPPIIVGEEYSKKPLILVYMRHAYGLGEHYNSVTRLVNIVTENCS
In short: (§1)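 Each value is an average log2 ratio of fragment to vehicle, tested by unpaired t-test. The underlying Spectronaut label-free quantities were global-median-normalised, and only proteins with ≥2 unique peptides were included. Triplicate HEK293T lysate samples (495 µg) were exposed to fragment at 200 µM or vehicle for 3 h, then to Biotin-Ahx-Ub-VS at 0.5 µM final for 1 h, before NeutrAvidin enrichment of labelled DUBs, LysC and trypsin digestion, and diaPASEF LC-MS/MS.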

[2] = target: T2, OTUD7B (UniProt Q6GQQ9)
T2 sequence (whole entry): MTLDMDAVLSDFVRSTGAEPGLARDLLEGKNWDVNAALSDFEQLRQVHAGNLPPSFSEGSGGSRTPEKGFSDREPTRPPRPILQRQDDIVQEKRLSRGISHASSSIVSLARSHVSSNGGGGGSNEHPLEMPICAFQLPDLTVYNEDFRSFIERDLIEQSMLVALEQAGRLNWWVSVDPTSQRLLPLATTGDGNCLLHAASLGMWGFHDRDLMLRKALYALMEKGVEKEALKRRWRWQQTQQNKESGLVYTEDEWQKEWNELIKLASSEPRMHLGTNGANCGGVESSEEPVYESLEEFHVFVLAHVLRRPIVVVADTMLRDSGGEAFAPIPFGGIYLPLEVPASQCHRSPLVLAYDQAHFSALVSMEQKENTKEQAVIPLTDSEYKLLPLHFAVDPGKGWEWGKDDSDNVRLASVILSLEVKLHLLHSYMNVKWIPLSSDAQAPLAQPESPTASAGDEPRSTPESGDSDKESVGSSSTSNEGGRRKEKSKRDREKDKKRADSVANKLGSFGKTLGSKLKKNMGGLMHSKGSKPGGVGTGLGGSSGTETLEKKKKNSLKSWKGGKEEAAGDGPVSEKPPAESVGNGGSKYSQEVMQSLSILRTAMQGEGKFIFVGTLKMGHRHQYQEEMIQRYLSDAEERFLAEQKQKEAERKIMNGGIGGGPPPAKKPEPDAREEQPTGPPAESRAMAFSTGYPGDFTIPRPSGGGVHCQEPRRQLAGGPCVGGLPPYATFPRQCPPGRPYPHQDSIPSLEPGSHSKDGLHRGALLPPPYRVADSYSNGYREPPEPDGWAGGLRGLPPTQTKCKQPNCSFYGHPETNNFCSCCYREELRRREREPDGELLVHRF
In short: as §1

[3] = target: PRPF8 (UniProt Q6P2Q9)
In short: as §1

[4] = target: T3, PSMD7 (UniProt P51665)
T3 sequence (whole entry): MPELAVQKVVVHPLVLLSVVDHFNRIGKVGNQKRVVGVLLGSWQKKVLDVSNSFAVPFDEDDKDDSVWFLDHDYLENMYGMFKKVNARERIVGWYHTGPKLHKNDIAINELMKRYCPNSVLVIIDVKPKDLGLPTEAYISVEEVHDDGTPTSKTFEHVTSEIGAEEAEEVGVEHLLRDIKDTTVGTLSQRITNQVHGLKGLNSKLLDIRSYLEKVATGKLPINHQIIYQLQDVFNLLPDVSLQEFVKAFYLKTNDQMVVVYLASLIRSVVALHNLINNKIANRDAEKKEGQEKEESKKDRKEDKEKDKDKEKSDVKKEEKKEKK
In short: as §1

[5] = target: UCHL1 (UniProt P09936)
In short: as §1

[6] = target: T4, UCHL3 (UniProt P15374)
T4 sequence (whole entry): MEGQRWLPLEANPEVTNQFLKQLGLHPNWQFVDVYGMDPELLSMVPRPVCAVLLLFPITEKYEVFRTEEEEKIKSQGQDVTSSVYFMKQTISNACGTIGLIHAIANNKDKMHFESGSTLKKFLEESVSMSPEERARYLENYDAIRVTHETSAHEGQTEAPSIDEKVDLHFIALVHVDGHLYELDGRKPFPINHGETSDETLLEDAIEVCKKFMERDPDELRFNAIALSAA
In short: as §1

[7] = target: T5, UCHL5 (UniProt Q9Y5K5)
T5 sequence (whole entry): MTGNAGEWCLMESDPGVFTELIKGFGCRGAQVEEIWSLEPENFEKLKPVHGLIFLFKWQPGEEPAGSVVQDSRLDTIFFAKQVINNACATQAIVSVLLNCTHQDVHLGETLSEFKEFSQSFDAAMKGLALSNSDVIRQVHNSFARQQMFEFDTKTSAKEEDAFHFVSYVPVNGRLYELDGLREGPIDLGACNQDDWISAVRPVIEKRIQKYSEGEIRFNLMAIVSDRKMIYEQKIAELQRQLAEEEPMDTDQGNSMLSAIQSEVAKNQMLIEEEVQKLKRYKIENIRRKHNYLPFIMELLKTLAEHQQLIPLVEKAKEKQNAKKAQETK
In short: as §1

[8] = target: USP10 (UniProt Q14694)
In short: as §1

[9] = target: T6, USP15 (UniProt Q9Y4E8)
T6 sequence (whole entry): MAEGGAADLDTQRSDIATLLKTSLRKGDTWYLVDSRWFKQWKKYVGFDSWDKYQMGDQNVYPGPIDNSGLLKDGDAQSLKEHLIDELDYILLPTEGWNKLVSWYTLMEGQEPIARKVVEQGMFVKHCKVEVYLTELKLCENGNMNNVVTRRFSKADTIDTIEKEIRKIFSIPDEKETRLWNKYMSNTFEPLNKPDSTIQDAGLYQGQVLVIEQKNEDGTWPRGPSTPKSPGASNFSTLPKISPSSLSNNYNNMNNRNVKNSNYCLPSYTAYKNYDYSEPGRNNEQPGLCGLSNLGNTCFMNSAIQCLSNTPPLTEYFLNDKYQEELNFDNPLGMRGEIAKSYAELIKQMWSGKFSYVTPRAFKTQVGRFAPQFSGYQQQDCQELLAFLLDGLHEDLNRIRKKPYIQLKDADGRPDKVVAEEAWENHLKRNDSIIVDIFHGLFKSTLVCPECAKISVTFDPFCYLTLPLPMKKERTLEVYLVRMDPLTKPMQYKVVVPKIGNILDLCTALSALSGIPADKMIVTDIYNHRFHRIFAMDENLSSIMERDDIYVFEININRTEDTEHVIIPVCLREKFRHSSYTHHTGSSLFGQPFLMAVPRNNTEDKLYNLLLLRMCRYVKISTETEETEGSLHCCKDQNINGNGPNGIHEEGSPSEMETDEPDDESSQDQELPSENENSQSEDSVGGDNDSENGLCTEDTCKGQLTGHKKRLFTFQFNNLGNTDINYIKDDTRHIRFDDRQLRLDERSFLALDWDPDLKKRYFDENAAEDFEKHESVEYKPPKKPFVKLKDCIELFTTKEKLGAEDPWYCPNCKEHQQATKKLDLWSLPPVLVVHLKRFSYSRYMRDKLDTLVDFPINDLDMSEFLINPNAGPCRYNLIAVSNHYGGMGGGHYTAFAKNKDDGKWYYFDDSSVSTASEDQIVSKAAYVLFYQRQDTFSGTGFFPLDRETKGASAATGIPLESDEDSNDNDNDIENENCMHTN
In short: as §1

[10] = target: USP16 (UniProt Q9Y5T5)
In short: as §1

Measured: log2 ratio of Biotin-Ahx-Ub-VS probe labelling

Sequence of UCHL1 (P09936 whole entry, looked up): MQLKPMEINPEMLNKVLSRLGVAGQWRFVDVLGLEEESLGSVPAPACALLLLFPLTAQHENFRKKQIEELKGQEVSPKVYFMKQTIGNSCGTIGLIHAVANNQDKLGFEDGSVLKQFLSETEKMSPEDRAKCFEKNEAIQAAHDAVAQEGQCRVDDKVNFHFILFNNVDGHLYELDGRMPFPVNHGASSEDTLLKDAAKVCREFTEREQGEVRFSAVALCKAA
Sequence of USP16 (Q9Y5T5 whole entry, looked up): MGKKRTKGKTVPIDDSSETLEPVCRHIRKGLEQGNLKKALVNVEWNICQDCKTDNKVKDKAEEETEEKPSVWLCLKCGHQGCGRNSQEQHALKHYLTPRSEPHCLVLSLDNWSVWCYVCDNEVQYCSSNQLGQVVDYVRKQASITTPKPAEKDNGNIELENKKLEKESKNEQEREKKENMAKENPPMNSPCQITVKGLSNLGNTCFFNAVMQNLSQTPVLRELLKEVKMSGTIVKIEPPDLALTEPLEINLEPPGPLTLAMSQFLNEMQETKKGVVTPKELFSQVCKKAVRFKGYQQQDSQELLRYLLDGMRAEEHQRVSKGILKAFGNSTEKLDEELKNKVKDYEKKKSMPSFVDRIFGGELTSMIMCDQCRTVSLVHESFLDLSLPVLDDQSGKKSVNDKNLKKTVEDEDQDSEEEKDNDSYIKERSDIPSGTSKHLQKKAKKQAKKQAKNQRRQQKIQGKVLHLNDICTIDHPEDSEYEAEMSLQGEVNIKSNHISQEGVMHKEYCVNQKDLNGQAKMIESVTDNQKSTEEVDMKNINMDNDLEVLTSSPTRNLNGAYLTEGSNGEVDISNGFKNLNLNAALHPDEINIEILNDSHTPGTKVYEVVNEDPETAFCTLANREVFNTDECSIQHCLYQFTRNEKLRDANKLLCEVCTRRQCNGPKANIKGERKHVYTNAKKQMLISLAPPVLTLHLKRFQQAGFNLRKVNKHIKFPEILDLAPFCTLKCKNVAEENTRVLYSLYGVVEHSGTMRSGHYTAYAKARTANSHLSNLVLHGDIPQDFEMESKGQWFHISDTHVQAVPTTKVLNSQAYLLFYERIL
Sequence of USP10 (Q14694 whole entry): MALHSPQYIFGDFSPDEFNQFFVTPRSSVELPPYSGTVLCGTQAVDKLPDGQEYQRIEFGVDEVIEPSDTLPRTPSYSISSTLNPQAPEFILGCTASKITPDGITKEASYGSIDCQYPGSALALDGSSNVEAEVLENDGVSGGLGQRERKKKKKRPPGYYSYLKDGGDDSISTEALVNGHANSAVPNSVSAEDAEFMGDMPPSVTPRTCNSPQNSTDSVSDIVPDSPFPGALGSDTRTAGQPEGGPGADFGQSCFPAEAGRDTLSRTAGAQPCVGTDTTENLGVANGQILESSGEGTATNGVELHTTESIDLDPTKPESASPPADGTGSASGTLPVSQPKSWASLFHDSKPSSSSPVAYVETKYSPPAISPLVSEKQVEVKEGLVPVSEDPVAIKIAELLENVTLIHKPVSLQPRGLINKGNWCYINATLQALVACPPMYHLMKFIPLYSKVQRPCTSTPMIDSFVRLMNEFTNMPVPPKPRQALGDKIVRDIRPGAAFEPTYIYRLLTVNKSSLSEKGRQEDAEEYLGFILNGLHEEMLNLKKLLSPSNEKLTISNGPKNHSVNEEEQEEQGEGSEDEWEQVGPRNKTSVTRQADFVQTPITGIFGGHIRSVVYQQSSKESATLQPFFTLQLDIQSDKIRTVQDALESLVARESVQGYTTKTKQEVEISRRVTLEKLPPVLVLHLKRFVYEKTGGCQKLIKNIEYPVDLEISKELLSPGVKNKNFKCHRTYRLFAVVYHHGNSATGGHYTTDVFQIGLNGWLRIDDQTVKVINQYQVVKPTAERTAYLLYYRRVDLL

CCCn1nccc1NC(=O)CCl
active: [2] -1.42
inactive: [1] 0.0729 | [3] 0.193 | [4] -0.254 | [5] -0.343 | [6] 0.0705 | [7] -0.074 | [8] -0.0888 | [9] -0.238 | [10] -0.307
